Our source for the outcome and AC50 values is PubChem BioAssay (EPA / NIEHS).

A short description of test [1]: BSK_CASM3C_SRB: Viability Assessment in the BioMAP Diversity Plus: CASM3C Assay (AID 2283050).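 Further: cells exposed to compound for 24 h.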 To be noted: primary human coronary artery smooth muscle cells.
Read-out in test [2]: Thrombomodulin, THBD (gene 7056)
Kind of test: BSK_CASM3C_Thrombomodulin: BioMAP Diversity Plus: CASM3C Assay for Thrombomodulin Biomarker Activity (AID 2283051).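 Further: thrombomodulin protein level measured by ELISA 24 h after dosing.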 The settings on record: primary human coronary artery smooth muscle cells; actives raise or lower the signal.

Read-out in test [3]: Tissue Factor, F3 (gene 2152)
Kind of test: BSK_CASM3C_TissueFactor: BioMAP Diversity Plus: CASM3C Assay for Tissue Factor Biomarker Activity (AID 2283052).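 Further: cell surface tissue factor protein level read by ELISA.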 The settings on record: primary human coronary artery smooth muscle cells; actives raise or lower the signal.

Read-out in test [4]: Interferon-gamma inducible Protein 10 (IP10), CXCL10 (gene 3627)
Kind of test: BSK_hDFCGF_IP10: BioMAP Diversity Plus: hDFCGF Assay for Interferon-gamma inducible Protein 10 (IP10) Biomarker Activity (AID 2283053). The settings on record: primary human foreskin fibroblasts; actives raise or lower the signal. In outline: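 Cells: human dermal foreskin fibroblasts. Exposure: 24 h post-dosing. Detection: IP-10 ELISA, with values expressed against DMSO controls and fitted in both directions.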

Read-out in test [5]: Urokinase-type plasminogen activator receptor (uPAR), PLAUR (gene 5329)
Kind of test: BSK_CASM3C_uPAR: BioMAP Diversity Plus: CASM3C Assay for Urokinase-type plasminogen activator receptor (uPAR) Biomarker Activity (AID 2283054).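 Further: cell-surface uPAR protein level quantified by ELISA.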 To be noted: primary human coronary artery smooth muscle cells; actives raise or lower the signal.

Read-out in test [6]: Vascular cell adhesion molecule 1 (VCAM1), VCAM1 (gene 7412)
Kind of test: BSK_CASM3C_VCAM1: BioMAP Diversity Plus: CASM3C Assay for Vascular cell adhesion molecule 1 (VCAM1) Biomarker Activity (AID 2283055).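 Further: VCAM-1 protein level quantified by ELISA on the cells.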 The settings on record: primary human coronary artery smooth muscle cells; actives raise or lower the signal.

Read-out in test [7]: Collagen III, COL3A1 (gene 1281)
Kind of test: BSK_hDFCGF_CollagenIII: BioMAP Diversity Plus: hDFCGF Assay for Collagen III Biomarker Activity (AID 2283056). The settings on record: primary human foreskin fibroblasts; actives raise or lower the signal. In outline: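 Cells: human foreskin fibroblasts, primary. Dosing followed by 24 h incubation, then ELISA for collagen III. Both increases and decreases scored relative to DMSO.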

Read-out in test [8]: Epidermal growth factor receptor (EGFR), EGFR (gene 1956)
Kind of test: BSK_hDFCGF_EGFR: BioMAP Diversity Plus: hDFCGF Assay for Epidermal growth factor receptor (EGFR) Biomarker Activity (AID 2283057). To be noted: primary human foreskin fibroblasts; actives raise or lower the signal. In a few lines:
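Dosing human primary skin fibroblasts, then measuring surface EGFR by ELISA at 24 h, gives the endpoint; gains and losses relative to DMSO were fitted in both directions.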

Read-out in test [9]: Interleukin-8 (IL8), CXCL8 (gene 3576)
Kind of test: BSK_hDFCGF_IL8: BioMAP Diversity Plus: hDFCGF Assay for Interleukin-8 (IL8) Biomarker Activity (AID 2283058). The settings on record: primary human foreskin fibroblasts; actives raise or lower the signal. In outline:
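IL-8 levels from compound-treated primary human fibroblasts were read by ELISA at 24 h, with DMSO serving as baseline for bidirectional fitting.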

Test [10] can be described thus: BSK_hDFCGF_Proliferation: Cell Proliferation Assessment in the BioMAP Diversity Plus: hDFCGF Assay (AID 2283059).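 Further: curves fitted for both rise and fall of signal versus DMSO baseline.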 The settings on record: primary human foreskin fibroblasts. In outline:
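Primary human foreskin fibroblasts, sub-confluent; […]; 10% TCA fix, 0.1% SRB stain, A560 total protein. Gain/loss fitted bidirectionally vs DMSO control.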

Read-out in test [11]: Macrophage colony-stimulating factor (MCSF), CSF1 (gene 1435)
Kind of test: BSK_hDFCGF_MCSF: BioMAP Diversity Plus: hDFCGF Assay for Macrophage colony-stimulating factor (MCSF) Biomarker Activity (AID 2283060). To be noted: primary human foreskin fibroblasts; actives raise or lower the signal. In a few lines: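 M-CSF levels, determined by ELISA, are taken at 24 h after dosing human skin fibroblasts. Responses in either direction are fitted with DMSO serving as the baseline.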

A short description of test [12]: BSK_hDFCGF_SRB: Viability Assessment in the BioMAP Diversity Plus: hDFCGF Assay (AID 2283061).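 Further: cells exposed to compound for 24 h before the read.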 The settings on record: primary human foreskin fibroblasts. In a few lines:
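Cells were dosed with test chemical, cultured 24 h, fixed with 10% TCA, then stained with 0.1% SRB and read at 560 nm. The fibroblasts were human foreskin primary cells, and DMSO served as baseline.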

Read-out in test [13]: TIMP metallopeptidase inhibitor 1 (TIMP1), TIMP1 (gene 7076)
Kind of test: BSK_hDFCGF_TIMP1: BioMAP Diversity Plus: hDFCGF Assay for TIMP metallopeptidase inhibitor 1 (TIMP1) Biomarker Activity (AID 2283062). The settings on record: primary human foreskin fibroblasts; actives raise or lower the signal. In a few lines:
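Fibroblasts from human foreskin are treated with test chemical and harvested at 24 h. TIMP-1 is quantified by ELISA, and gain or loss of signal is scored against DMSO.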

Read-out in test [14]: Monokine induced gamma interferon (MIG), CXCL9 (gene 4283)
Kind of test: BSK_hDFCGF_MIG: BioMAP Diversity Plus: hDFCGF Assay for Monokine induced gamma interferon (MIG) Biomarker Activity (AID 2283063). The settings on record: primary human foreskin fibroblasts; actives raise or lower the signal. In outline: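 MIG signal, determined by ELISA, reflects 24 h chemical exposure of human skin primary fibroblasts. DMSO serves as negative control and baseline.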

Read-out in test [15]: Matrix Metallopeptidase 1 (MMP1), MMP1 (gene 4312)
The test is described as follows: BSK_hDFCGF_MMP1: BioMAP Diversity Plus: hDFCGF Assay for Matrix Metallopeptidase 1 (MMP1) Biomarker Activity (AID 2283064). The settings on record: primary human foreskin fibroblasts; actives raise or lower the signal. In a few lines:
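Human foreskin fibroblasts exposed to chemical for 24 h; MMP1 detected by ELISA, with DMSO as baseline for bidirectional fitting.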

Read-out in test [16]: Vascular cell adhesion molecule 1 (VCAM1), VCAM1 (gene 7412)
Kind of test: BSK_hDFCGF_VCAM1: BioMAP Diversity Plus: hDFCGF Assay for Vascular cell adhesion molecule 1 (VCAM1) Biomarker Activity (AID 2283065).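 On AC50: VCAM-1 protein level quantified by ELISA after 24 h chemical exposure.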 To be noted: primary human foreskin fibroblasts; actives raise or lower the signal. In outline:
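Cells are dosed, cultured for 24 h, then VCAM-1 is quantified by ELISA; signal increases and decreases are both fitted relative to DMSO.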

Read-out in test [17]: Plasminogen activator inhibitor-1 (PAI1), SERPINE1 (gene 5054)
Kind of test: BSK_hDFCGF_PAI1: BioMAP Diversity Plus: hDFCGF Assay for Plasminogen activator inhibitor-1 (PAI1) Biomarker Activity (AID 2283066). The settings on record: primary human foreskin fibroblasts; actives raise or lower the signal. In a few lines: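 Fibroblasts from human foreskin were treated with test chemical. After 24 h, PAI-1 was measured by ELISA. Activity was fitted in both directions relative to DMSO.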

Read-out in test [18]: Intercellular Adhesion Molecule 1 (ICAM1), ICAM1 (gene 3383)
The test is described as follows: BSK_KF3CT_ICAM1: BioMAP Diversity Plus: KF3CT Assay for Intercellular Adhesion Molecule 1 (ICAM1) Biomarker Activity (AID 2283067). To be noted: primary human keratinocytes with fibroblasts; actives raise or lower the signal. In outline: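 Dose the keratinocyte/fibroblast co-culture, wait 24 h, measure ICAM-1 by ELISA, then fit increases or decreases against DMSO. Cytotoxicity is checked in parallel cultures by SRB total-protein staining.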

Read-out in test [19]: Interferon-gamma inducible Protein 10 (IP10), CXCL10 (gene 3627)
Kind of test: BSK_KF3CT_IP10: BioMAP Diversity Plus: KF3CT Assay for Interferon-gamma inducible Protein 10 (IP10) Biomarker Activity (AID 2283068). The settings on record: primary human keratinocytes with fibroblasts; actives raise or lower the signal. In a few lines: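 In a primary skin co-culture of keratinocytes and fibroblasts, IP-10 is quantified by ELISA at 24 h after dosing. SRB staining of parallel wells monitors overt toxicity. Curves are fitted both directions against DMSO.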

Test [20] is described as follows: BSK_KF3CT_SRB: Viability Assessment in the BioMAP Diversity Plus: KF3CT Assay (AID 2283069).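 Further: fitted for both signal gain and loss against DMSO baseline.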 The settings on record: primary human keratinocytes with fibroblasts. In outline: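 Overt cytotoxicity is assessed as total protein by sulforhodamine B staining in parallel human skin co-cultures at 24 h after dosing. DMSO serves as negative control and baseline.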

Structures are written as SMILES. Activity calls are given as the source filed them. How the source made its calls: active means hit-call score of the fitted dose curve at least 0.9, where 1 is the maximum; inactive means score below 0.9.

Consider `O=C(O)C(F)(F)C(F)(F)C(F)(F)C(F)(F)C(=O)O`, for which the outcome in test [1], in [2], in test [3], in [4], in [5] and in test [6] was inactive. The outcome in [7], in [8], in test [9], in test [10], in test [11] and in [12] was inactive. The result in test [13], in test [14], in [15], in [16], in test [17] and in test [18] was inactive. Further, the result in test [19] and in [20] was inactive.
For `CCCCCC1=CCCC1=O`, the outcome in [1], in test [2], in [3], in [4], in test [5] and in [6] was inactive. Also, the result in test [7], in [8], in [9], in test [10], in test [11] and in test [12] was inactive. Besides, the result in [13], in test [14], in [16], in test [17], in [18] and in test [19] was inactive. Moreover, in test [20], the result was inactive. Further, the AC50 in test [15] is 0.016 µM (active).
For the compound `CC(C)CCCCCOC(=O)CS`, the result in [1], in [2], in test [3], in test [4], in test [5] and in test [6] was inactive. The outcome in test [7], in test [8], in test [9], in test [11], in test [12] and in [13] was inactive. For the same compound, the outcome in test [14], in test [15], in [16], in test [18], in [19] and in test [20] was inactive. The concentration at half-maximal activity (AC50) in test [17] is 9.15 µM (active).
Turning to `COC(OC)(C(=O)c1ccccc1)c1ccccc1`, the result in [1], in test [2], in test [3], in test [4], in test [5] and in test [6] was inactive. The result in test [7], in test [8], in test [9], in test [11], in test [12] and in test [13] was inactive. Besides, the outcome in test [14], in [15], in test [16], in test [17], in test [18] and in test [19] was inactive. For the same compound, the result in [20] was inactive.
`CC/C=C\C/C=C\C/C=C\CCCCCCCC(=O)OC`: the AC50 in test [1] is 15.2 µM (active); in test [2], 36.2 µM (active); in test [3], 13.9 µM (active); in [4], 10.7 µM (active); in test [5], 29.7 µM (active); in test [6], 14.8 µM (active). In addition, the AC50 was 5.53 µM (active) in test [7]; 20 µM (active) in test [9]; 8.71 µM (active) in test [11]; 6.53 µM (active) in test [12]; 10.7 µM (active) in [13]; 11.1 µM (active) in [14]. Besides, the AC50 in [15] was 12.3 µM (active); in [16] it was 8.22 µM (active); in test [17] it was 6.64 µM (active); in test [18], 12.3 µM (active); in [19] it was 20 µM (active); in test [20], 20 µM (active). The outcome in [8] was inactive.
For `C=CCCCCCCCCC=O`, the result in test [1], in [2], in test [3], in [4], in test [5] and in test [6] was inactive. In addition, the result in test [7], in test [8], in [9], in test [11], in test [12] and in [13] was inactive. The outcome in test [14], in [15], in test [16], in test [17], in test [18] and in test [19] was inactive. For the same compound, in test [20], the result was inactive.
